Results on 15 compounds are retold here after PubChem BioAssay (NCI).

The panel holds about 83,000 compounds, 20% with a hit somewhere; the sample as a whole holds those more often.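 Single-concentration screen, 48 h exposure, 96-well plates. Endpoint: percent growth. Below 10 = active.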 Unmarked numbers belong to inactive results. The source made the active and inactive calls.

Common to all, as to assay: NCI-60 one-dose screen, 48 h (100 = growth as untreated, 0 = no growth, -100 = all killed)
Common to all, as to conditions: 10 µM unless noted

Assay [1] has as its system T-47D breast.
In assay [2] the test system is BT-549 breast.
For assay [3], the system named is MDA-MB-435 melanoma.
Assay [4] has as its system SW-620 colon.
The test system of assay [5] is MCF7 breast.
For assay [6], the system named is HCT-116 colon.
Assay [7] deals with HCC-2998 colon.
In assay [8] the test system is KM12 colon.

On to `O=C1CCc2c(sc3[nH]c(=S)n(-c4ccc(OC(F)(F)F)cc4)c(=O)c23)C1`, for which the growth in assay [1] is 20.3%; in assay [2], 38%; in assay [3], 55%; in assay [4] it was 19.9%; in assay [5], 44.5%; in assay [6] it was 30.1%. Also, the values for the growth in assay [7] and in assay [8] were 28.5% and 10.8%, respectively.

Turning to `c1coc(-c2c3ccc(=[N+]4CCCCC4)cc-3oc3cc(N4CCCCC4)ccc23)c1`, the growth is -50.4% (active) in assay [1]; -82.8% (active) in assay [2]; -68.1% (active) in assay [3]; -80% (active) in assay [4]; -69.7% (active) in assay [5]; -95.2% (active) in assay [6]. Further, the figures for the growth in assay [7] and in assay [8] were -96.5% (active) and -93.3% (active), respectively.

Take `Cn1cc(-c2csc(-c3cccc(F)c3)n2)c2cccnc21`: the growth in assay [1] was -47.9% [100 µM] (active); in assay [2], -36.9% [100 µM] (active); in assay [3] it was -53.6% [100 µM] (active); in assay [4], -49.8% [100 µM] (active); in assay [5] it was -62% [100 µM] (active); in assay [6] it was -79.7% [100 µM] (active). The growth is -84.6% [100 µM] (active) in assay [7] and -70% [100 µM] (active) in assay [8].

Turning to `Cc1ccc(Nc2ccc(Nc3ccc(C)cc3)c3c2C(=O)c2cccc(O)c2C3=O)cc1`, the growth in assay [1] is 104%; in assay [2], 113%; in assay [3] it was 104%; in assay [4], 99.4%; in assay [5], 87.6%; in assay [6], 99%. Further, the values for the growth in assay [7] and in assay [8] were 109% and 92.7%, respectively.

`COc1ccc(/C=N\NC(=O)c2cc(-c3ccc(Br)cc3)n(-c3ccc(S(N)(=O)=O)cc3)n2)cc1`: the growth was 30.9% in assay [1]; 76.1% in assay [2]; -43.8% (active) in assay [3]; 36.9% in assay [4]; 18.3% in assay [5]; 28.4% in assay [6]. Further, the growth in assay [7] is 66%; in assay [8] it was 30.8%.

On to `CC/C=C1/C(=O)C=C[C@@H]1C/C=C\CCCC(=O)O`, for which the growth in assay [1] is 71.8%; in assay [2], 76.5%; in assay [3], 54.1%; in assay [4] it was 43.5%; in assay [5], 19.8%; in assay [6] it was 35.5%. Besides, the growth in assay [7] was 95.1%; in assay [8] it was 63.4%.

In the case of `O=C(c1ccccc1)c1c(/C=C/c2ccccc2)nc2ccccc2c1/C=C/c1ccc(Br)cc1`, the growth in assay [1] is 95.4%; in assay [2], 111%; in assay [3], 99.7%; in assay [4] it was 98.3%; in assay [5] it was 82.7%; in assay [6] it was 87.8%. Moreover, the growth in assay [7] is 115%; in assay [8] it was 98.7%.

For the compound `COc1ccc(/C=C/c2c(C(=O)/C=C/c3ccc(F)cc3)c(C)nc3ccccc23)cc1`, the growth in assay [1] was 30.6%; in assay [2], 67.5%; in assay [3], 41%; in assay [4], 15.7%; in assay [5] it was 17%; in assay [6], 3.18% (active). Further, the growth is 34.6% in assay [7] and 58.3% in assay [8].

As to `NS(=O)(=O)c1cnccc1Sc1ccncc1S(N)(=O)=O`, the growth was 57% in assay [1]; 96.4% in assay [2]; 106% in assay [3]; 113% in assay [4]; 88.9% in assay [5]; 106% in assay [6]. The growth in assay [7] is 85.8%; in assay [8] it was 108%.

Take `COc1ccc(CNC(=O)C(O)C(Cc2ccccc2)NC(=O)c2[nH]c3ccccc3c(=O)c2C)cc1OC` (stereo not given): the growth in assay [1] was 97.8%; in assay [2] it was 104%; in assay [3] it was 101%; in assay [4], 113%; in assay [5] it was 99.7%; in assay [6], 106%. The growth was 117% in assay [7] and 105% in assay [8].

Regarding `COC(=O)[C@]12CC[C@@H](C)[C@H](C)[C@@H]1C1=CC[C@@H]3[C@@]4(C)C(C=O)=C[C@@](C)(COC(C)=O)[C@@H]4[C@H](O)C[C@@]3(C)[C@]1(C)CC2`, the growth in assay [1] was -18.5% (active); in assay [2], -19.8% (active); in assay [3], -24.3% (active); in assay [4], -59.4% (active); in assay [5] it was -11.7% (active); in assay [6] it was -76.8% (active). Besides, the growth in assay [7] is -71% (active); in assay [8], -27.5% (active).

Take `C=C(C)[C@@H]1CC=C2c3sc(-c4ccc(C)cc4)nc3C[C@@H](C)[C@]2(C)C1`: the growth was 95.4% in assay [1]; 109% in assay [2]; 101% in assay [3]; 103% in assay [4]; 96.9% in assay [5]; 105% in assay [6]. Further, the growth was 115% in assay [7] and 101% in assay [8].

As for `Nc1n[nH]c(-c2cc(Cl)ccc2O)c1-c1ccccc1`, the growth in assay [1] was 85.3%; in assay [2] it was 112%; in assay [3] it was 93.6%; in assay [4], 102%; in assay [5], 92.7%; in assay [6] it was 85.1%. Moreover, the growth was 86.5% in assay [7] and 64.2% in assay [8].

As for `COc1cc(N=Nc2ccc(N)cc2)c(OC)cc1N=Nc1ccccc1.[Cl][Zn][Cl]`, the growth is 88.2% in assay [1]; 93.5% in assay [2]; 98.7% in assay [3]; 105% in assay [4]; 85.6% in assay [5]; 101% in assay [6]. Besides, the growth in assay [7] was 98.9%; in assay [8], 105%.

On to `CCN(CC)CCCC(C)Nc1c2ccc(Cl)cc2nc2ccc(O)cc12` (stereo not given), for which the growth is 49.7% in assay [1]; 64.8% in assay [2]; 27% in assay [3]; 24.5% in assay [4]; 6.22% (active) in assay [5]; 14.8% in assay [6]. Further, the values for the growth in assay [7] and in assay [8] were 25.4% and 30.4%, respectively.
